# In PubChem BioAssay AID1546 (The Scripps Research Institute Molecular Screening Center, 2009):
# The list shows a part of the results. Unmarked numbers belong to inactive results. Rule as the data show it: active = activation above about 45%; inactive = the rest.
# Target: Neuropeptide Y receptor type 1 (Homo sapiens) (UniProt P25929)
# Assay: NPY-Y1 potentiators or agonists, confirmation, cell-based (AID 1546);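 also: cells challenged with NPY at its EC10 plus isoproterenol stimulus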
# Settings: cell-based NPY-Y1 potentiator/agonist assay; at 3.6 µM; stronger effect = higher value
# Chain of Neuropeptide Y receptor type 1 (Homo sapiens) (P25929 whole entry, looked up): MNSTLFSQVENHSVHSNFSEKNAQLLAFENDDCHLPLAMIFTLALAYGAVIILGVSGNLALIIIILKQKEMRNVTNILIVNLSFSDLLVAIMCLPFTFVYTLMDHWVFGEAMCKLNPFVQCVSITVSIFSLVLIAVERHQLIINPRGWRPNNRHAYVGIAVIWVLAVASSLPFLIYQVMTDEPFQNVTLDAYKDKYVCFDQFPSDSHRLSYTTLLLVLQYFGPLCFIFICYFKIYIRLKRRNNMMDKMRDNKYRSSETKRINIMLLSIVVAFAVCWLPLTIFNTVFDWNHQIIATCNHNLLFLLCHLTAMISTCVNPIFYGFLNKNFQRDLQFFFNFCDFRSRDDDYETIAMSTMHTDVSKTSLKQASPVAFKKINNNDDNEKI
row,Structure (SMILES),activation
1,CSC1=NP(=S)(SC)N(C)c2nc3n(c21)CCC3 (configuration not stated),13.8%
2,Cc1nn(Cc2ccccc2Cl)c(Cl)c1C(=O)OC(C(=O)NC(N)=O)C(C)C (configuration not stated),43.3%
